The source of these data is PubChem BioAssay AID624170 (National Center for Advancing Translational Sciences (NCATS), 2012).

Hit rate of the full screen: of about 410,000 compounds, about 850 (0.21%) were called active. About 2% were inconclusive and are not listed. Many of the other results were omitted from the sample, so actives are more common in it than they were. Values without a mark were called inactive. Calls come from the whole dose curve; as a rule, active = well fitted inhibition curve with a large enough effect; inconclusive = small, poorly fitted or top-dose-only effect, or another doubt; inactive = no such curve, though single readings can be large or run the other way. Square brackets hold non-standard residues; d marks the D form. Side chains are listed from the residue outwards. Peptide text beside a SMILES is read from it. * marks the point of attachment. X1 = CCC(C)C(N)C1=NC(C(=O)*)CS1; Orn = NCCC[CH](N)C(=O)O
% is set by controls: 0 for no effect and ±100 for the full control effect; potency is the fitted concentration of half-maximal effect.

Sequence of Glutaminase kidney isoform, mitochondrial (Homo sapiens) (O94925 whole entry, looked up, canonical isoform): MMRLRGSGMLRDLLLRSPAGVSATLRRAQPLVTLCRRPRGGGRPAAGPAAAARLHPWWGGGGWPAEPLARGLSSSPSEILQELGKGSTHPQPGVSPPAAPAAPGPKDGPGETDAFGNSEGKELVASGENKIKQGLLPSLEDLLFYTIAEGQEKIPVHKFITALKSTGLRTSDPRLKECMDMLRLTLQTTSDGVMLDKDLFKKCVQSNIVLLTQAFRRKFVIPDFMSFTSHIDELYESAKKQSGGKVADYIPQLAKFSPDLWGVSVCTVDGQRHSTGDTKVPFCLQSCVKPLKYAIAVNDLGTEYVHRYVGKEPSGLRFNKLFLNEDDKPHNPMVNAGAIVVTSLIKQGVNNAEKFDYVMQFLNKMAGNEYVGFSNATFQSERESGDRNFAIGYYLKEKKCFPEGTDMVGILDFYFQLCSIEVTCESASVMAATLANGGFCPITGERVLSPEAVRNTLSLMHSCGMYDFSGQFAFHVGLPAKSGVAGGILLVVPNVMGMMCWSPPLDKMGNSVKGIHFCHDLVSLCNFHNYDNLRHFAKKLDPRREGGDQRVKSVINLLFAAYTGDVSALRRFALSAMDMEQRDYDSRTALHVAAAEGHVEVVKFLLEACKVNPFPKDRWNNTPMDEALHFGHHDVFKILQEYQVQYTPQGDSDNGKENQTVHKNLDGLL

This assay concerns the target Glutaminase kidney isoform, mitochondrial (Homo sapiens) (UniProt O94925). As to the kind of experiment: qHTS for Inhibitors of Glutaminase (GLS). The settings on record: GLS enzymatic activity, qHTS titration; series mostly up to 45.5 µM; activity change, negative = inhibition: at the top concentration. The method, boiled down:
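Two-point fluorescence kinetic (t0, 30 min RT) for hKGA; glutamate detected via glutamate oxidase–HRP–Amplex Red. Substrate: 1 mM L-glutamine solution; buffer 45 mM KH2PO4, pH 8.2.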
(In general: In qHTS, concentration-response curves come from the screen itself.)
In the case of `COc1ccc(OC)c(NC(=O)Cn2c(=O)n(Cc3ccccc3)c(=O)c3ccccc32)c1`, the “activity change, negative = inhibition” value was -4.18%.

With `Nc1ccc2nc3c(=O)[nH]c(=S)[nH]c3nc2c1`, the Potency was 3.16 µM (active).

Turning to `Cc1cc(NC(=O)c2cccc(Cl)c2)ccc1-c1cc2ccccc2oc1=O`, the “activity change, negative = inhibition” value was -8.99%.

As for `COc1ccc(OC)c(NC(=O)CSc2nc3cccnc3n2C)c1`, the “activity change, negative = inhibition” value was -1.35%.

Regarding `COCCCn1c(Cc2csc(Nc3cccc(Cl)c3)n2)nnc1SCC(=O)OC1CCCCC1`, the Potency is 12.6 µM (active).

As for `O=C1CSC(=S)N1/N=C/c1ccc(O)c([N+](=O)[O-])c1`, the “activity change, negative = inhibition” value is -1.11%.

As to `C[C@@H]1C[C@H]2[C@@H]3C[C@H](F)C4=CC(=O)C=C[C@@]4(C)[C@]3(F)[C@H](O)C[C@]2(C)[C@@]1(O)C(=O)CO`, the “activity change, negative = inhibition” value was 0.486% [at 20 µM].

With `CC[C@]1([C@H]2O[C@@H]([C@@H]3O[C@](O)(CO)[C@@H](C)C[C@H]3C)C[C@H]2C)CC[C@@H]([C@]2(C)CC[C@@]3(C[C@@H](O)[C@@H](C)[C@@H]([C@H](C)[C@H](OC)[C@H](C)C(=O)O)O3)O2)O1`, the “activity change, negative = inhibition” value is 0.877%.

Consider `CC(C)c1ccc(NS(=O)(=O)c2ccc3[nH]cc(C(=O)NC4CCCC4)c(=O)c3c2)cc1`, for which the “activity change, negative = inhibition” value is -9.07%.

With `CC1(C)O[C@@H]2C[C@@H]3[C@H]4C[C@@H](F)C5=CC(=O)C=C[C@]5(C)[C@@]4(F)[C@@H](O)C[C@]3(C)[C@]2(C(=O)CO)O1`, the “activity change, negative = inhibition” value was -9.75%.

Consider `CCN1C(=O)c2ccccc2S(=O)c2ccc(C(=O)NCc3ccc(F)cc3)cc21` (stereo unspecified), for which the “activity change, negative = inhibition” value was -0.753%.

For `CC(=O)c1ccc(NC(=O)COc2ccccc2-c2nc(-c3ccccc3)no2)cc1`, the “activity change, negative = inhibition” value is 1.67%.

`CCOC(=O)c1cc2c(=O)n3ccccc3nc2n(CC2CCCO2)c1=NC(=O)c1ccc(C(C)(C)C)cc1` (stereo unspecified): the “activity change, negative = inhibition” value was 1.12%.

`CCOc1cc(/C=N/n2cnnc2)c(Br)cc1O`: the “activity change, negative = inhibition” value was 27.6%.

With `CCCc1c2oc(C(=O)O)cc(=O)c2cc2c(=O)cc(C(=O)O)n(CC)c12`, the “activity change, negative = inhibition” value was -0.467%.

For `COc1ccc(OC)c([C@H](O)CNC(=O)CN)c1`, the “activity change, negative = inhibition” value was -13.6% [at 20 µM].

As to `COc1ccc(Br)cc1CNC(=O)c1cc(=O)[nH]c2ccc(S(=O)(=O)N3CCCC3)cc12`, the “activity change, negative = inhibition” value is -6.81%.

With `C=C(C)C(=O)Nc1cccc(C2=NOC3(C2)C[C@H](C(N)=O)N(C(=O)C(c2ccccc2)c2ccccc2)C3)c1` (stereo partly specified), the Potency was 14.1 µM (active).

Consider `CCOc1ccc(-n2c(O)c(/C=N/Nc3nc(C)cc(C)n3)c3ccccc3c2=O)cc1`, for which the Potency was 11.2 µM (active).

Take `CCN(CC)S(=O)(=O)c1ccc2c3c(cccc13)C(=O)S2`: the “activity change, negative = inhibition” value was -7.06%.

For the compound `COc1cc(OC)cc(C(=O)Nc2cc3nn(-c4ccccc4)nc3cc2Cl)c1`, the “activity change, negative = inhibition” value was -7.39%.

Regarding `Cc1nnc(C(=O)NC(C)(C)c2nc(C(=O)NCc3ccc(F)cc3)c(O)c(=O)n2C)o1`, the “activity change, negative = inhibition” value is 5.68%.

Regarding `Cc1cc2nc(NC(=O)c3ccc(S(=O)(=O)N4CCOCC4)cc3)sc2cc1C`, the “activity change, negative = inhibition” value was -6.57%.

`CCN(C(=O)COC(=O)/C=C/c1nc2ccccc2s1)C1CCS(=O)(=O)C1` (stereo unspecified): the “activity change, negative = inhibition” value was -13.8%.

Turning to `Cc1nc2nc(SCC(=O)NC3CCC(C)CC3)nn2c(C)c1Cc1ccccc1Cl` (stereo unspecified), the “activity change, negative = inhibition” value was -5.16%.

In the case of `CC1(C)[C@H](O[C@H]2O[C@H](C(=O)O)[C@@H](O)[C@H](O)[C@H]2O[C@@H]2O[C@H](C(=O)O)[C@@H](O)[C@H](O)[C@H]2O)CC[C@@]2(C)[C@H]1CC[C@]1(C)[C@H]2C(=O)C=C2[C@H]3C[C@@](C)(C(=O)O)CC[C@]3(C)CC[C@]21C`, the “activity change, negative = inhibition” value is 14.9%.

As for `CCOC(=O)CN1C(C(=O)c2ccccc2)=C(OC(=O)C(C)(C)C)c2ccccc2S1(=O)=O`, the “activity change, negative = inhibition” value is -4.55%.

On to `NC(=O)[C@H]1CC2(CC(c3cccc(NC(=O)[C@H]4CCC(=O)N4)c3)=NO2)CN1C(=O)c1ccccc1C(=O)c1ccccc1` (stereo partly specified), for which the “activity change, negative = inhibition” value is 7.06%.

With `N#C/C(=C\c1cccc(F)c1)c1nc(-c2cc3c(ccc4ccccc43)oc2=O)cs1`, the “activity change, negative = inhibition” value was 9.66%.

On to `O=C1c2c(O)cccc2[C@@H]([C@@H]2O[C@H](CO)[C@@H](O)[C@H](O)[C@H]2O)c2cc(CO)cc(O)c21`, for which the “activity change, negative = inhibition” value is -1.67%.

`Cc1ccccc1NC(=O)c1cc2c([nH]c1=O)CC(C)(C)CC2=O`: the “activity change, negative = inhibition” value was -24%.

As for `CC[C@]1(C)CC(=O)NC1=O`, the “activity change, negative = inhibition” value is 0.282%.

With `Cc1cc(C)c2nc(SCC(=O)N(C)C3CCS(=O)(=O)C3)cc(C)c2c1` (stereo unspecified), the “activity change, negative = inhibition” value is -2.3%.

As to `FC(F)(F)C1CCCN(c2nsc3ccccc23)C1` (stereo unspecified), the Potency is 7.94 µM (active).

For the compound `CCC(C)C1OC2(C=CC1C)CC1CC(C/C=C(/C)C(OC3CC(OC)C(OC4CC(OC)C(NC(C)=O)C(C)O4)C(C)O3)C(C)/C=C\C=C3\COC4C(O)C(C)=CC(C(=O)O1)C34O)O2` (stereo unspecified), the “activity change, negative = inhibition” value is -26.7%.

Turning to `O=P(O)(O)OC[C@H](O)CO`, the “activity change, negative = inhibition” value is -1.43%.

For the compound `Cc1c(CCC(=O)O)c(=O)oc2cc3occ(-c4ccccc4)c3cc12`, the Potency is 11.2 µM (active).

As for `O=C(Nc1ccccc1Cl)N1CCC(CN2CCCCC2)CC1`, the “activity change, negative = inhibition” value was -5.88%.

`O=C(Nc1ccccc1Cl)N1CCC(CN2CCCC2)CC1`: the “activity change, negative = inhibition” value is 3.88%.

Turning to `NNc1nnc(NN)c2ccccc12`, the “activity change, negative = inhibition” value is 18.4%.

Consider `CCC(C)C(N)C1=NC(C(=O)NC(CC(C)C)C(=O)NC(CCC(=O)O)C(=O)NC(C(=O)NCCCCC2NC(=O)C(CC(N)=O)NC(=O)C(CC(=O)O)NC(=O)C(Cc3cnc[nH]3)NC(=O)C(Cc3ccccc3)NC(=O)C(C(C)CC)NC(=O)C(CCCN)NC2=O)C(C)CC)CS1` (stereo not drawn) (cyclo(DNK([Ile-Glu-Leu-X1])[Orn]IFH); configuration not given here), for which the “activity change, negative = inhibition” value is 5.57%.

As to `O=C(Nc1ccccc1)c1nnsc1S(=O)(=O)c1ccc(Cl)cc1`, the Potency is 14.1 µM (active).

Take `O=C(Nc1ccc(O)cc1)c1ccccc1O`: the “activity change, negative = inhibition” value is 18.9%.

Turning to `CC(C)(C)C1C/C(=C/c2ccco2)C(=O)/C(=C/c2ccco2)C1` (stereo unspecified), the Potency is 22.4 µM (active).

Regarding `C=CCn1c(Cn2nnc3ccccc32)nnc1SCC(=O)N/N=C/c1cc(Br)cc(OC)c1O`, the “activity change, negative = inhibition” value is 28.5%.

In the case of `CCC(=O)Nc1cccc(C2=NOC3(C2)C[C@@H](C(N)=O)N(C(=O)c2cc([N+](=O)[O-])cc([N+](=O)[O-])c2C)C3)c1` (stereo partly specified), the “activity change, negative = inhibition” value is -2.13%.

Turning to `CNC(=O)CN1C(=O)c2cccnc2Sc2ccccc21`, the “activity change, negative = inhibition” value was 6.23%.

As for `O=C(/C=C/c1cccc(F)c1)NC1CC1`, the “activity change, negative = inhibition” value is 4.05%.

Regarding `Cc1ccc(CSc2nc3ccsc3c(=O)n2CCC(C)C)cc1`, the “activity change, negative = inhibition” value was 6.64%.

For the compound `CCC(CCC(C)C1CCC2C3CC=C4CC(O)CC[C@@]4(C)C3CC[C@@]12C)C(C)C` (stereo partly specified), the “activity change, negative = inhibition” value is 0.242%.

Take `COc1cc(C(=O)N2CCC(c3ccncc3)CC2)cc(OC)c1OC`: the “activity change, negative = inhibition” value was -16%.
